# From the supplement of paper PMC11482750
# ± gives the standard deviation of the averaged measurements.
# Compound: CCC1CCC(=O)O1 [γ-hexalactone]
# Assay: control-subtracted net OSN firing rate; higher = stronger neuronal activation
# Details: odorant dilution (vol/vol): 1/100
# Procedure: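 Single sensillum recordings from olfactory sensory neurons. The neurons sit in the maxillary palp or antennal sensilla of D. melanogaster (wild type, mutants, or at1 empty-neuron lines expressing Or42a homologs or the A181D S307P mutant) and of four Scaptomyza species. Each odorant was given as a 1 s pulse from 20 µl loaded on filter paper at 1:100 vol/vol, diluted in mineral oil (γ-hexalactone in DMSO). Spikes were counted in a 0.5 s window starting 0.2 s after onset, background was subtracted, the count was doubled, and the mean solvent-control response was subtracted.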
row,Target,control-subtracted net OSN firing rate [spikes/s]
1,Canton-S ab2b,6.86 ± 9.2
2,Canton-S ab4b,-4 ± 5.3
3,Canton-S ab1b,2.5 ± 8.5
4,"Or67dGal4, UAS-Sfla Or42a2 at1",-3.14 ± 2.5
5,Or67dGal4; UAS-SflaOr42a4 at1,50.9 ± 14
6,Canton-S ab5b,1.6 ± 5.2
7,Canton-S pb1b,-7.71 ± 12
8,Canton-S ai3c,0.5 ± 4.4
9,Canton-S ai3b,-2.5 ± 6.8
10,Canton-S pb3b,-2 ± 8.5
11,"Or67dGal4, UAS-Sfla A181D S307P/+ at1",16.8 ± 14
12,Canton-S at1,-2 ± 5.5
13,Canton-S pb2a,-7.5 ± 12
14,"Or67dGal4, UAS-Sfla Or42a3/+ at1",34 ± 6.2
15,Canton-S ab10a,-0.4 ± 7.9
16,Canton-S ab3b,-0.909 ± 7.1
17,"Or67dGal4, UAS-Sfla Or42a4/+ at1",3.43 ± 6.4
18,"Or67dGal4, UAS-Spal Or42a at1",95.8 ± 46
19,Canton-S ab5a,6.2 ± 8.2
20,Canton-S pb1a,167 ± 28

row,Target,control-subtracted net OSN firing rate [spikes/s]
1,Canton-S at4c,-6 ± 5.2
2,Canton-S ab6b,4.22 ± 12
3,Canton-S ab7b,-2 ± 3.3
4,Canton-S ab1d,1.5 ± 5.5
5,Canton-S ai3a,-1.5 ± 3.4
6,Canton-S ab8a,3.2 ± 11
7,Canton-S ab9a,2.67 ± 7.6
8,Or67dGal4; UAS-SflaOr42a3 at1,48.8 ± 19
9,Canton-S ab6a,3.33 ± 7
10,Canton-S ab7a,-7.5 ± 11
11,Canton-S ab9b,-2.67 ± 12
12,Canton-S ab3a,1.82 ± 8.3
13,"Or67dGal4, UAS-Sfla Or42a4 at1",6 ± 9.1
14,"Or67dGal4, UAS-Sfla Or42a3 at1",38.3 ± 15
15,Canton-S ab4a,2 ± 2
16,Canton-S ai2b,10 ± 6.9
17,Canton-S ab1a,0.25 ± 12
18,Canton-S pb2b,-2.5 ± 3.8
19,Canton-S ab2a,-6.29 ± 11
20,Canton-S ai2a,-2 ± 5.3
